The full ranking holds about 39,000 sequences; the median of “fluorescence intensity (a.u.)” is about 4,300, and the highest 2% start at about 39,000. For the sample, the highest values were picked, then their nearest neighbours and some sequences at random.

The target in the experiment is T1, OsSMF1 (Oryza sativa, UniProt Q6ZLB0 1-436).
T1 sequence: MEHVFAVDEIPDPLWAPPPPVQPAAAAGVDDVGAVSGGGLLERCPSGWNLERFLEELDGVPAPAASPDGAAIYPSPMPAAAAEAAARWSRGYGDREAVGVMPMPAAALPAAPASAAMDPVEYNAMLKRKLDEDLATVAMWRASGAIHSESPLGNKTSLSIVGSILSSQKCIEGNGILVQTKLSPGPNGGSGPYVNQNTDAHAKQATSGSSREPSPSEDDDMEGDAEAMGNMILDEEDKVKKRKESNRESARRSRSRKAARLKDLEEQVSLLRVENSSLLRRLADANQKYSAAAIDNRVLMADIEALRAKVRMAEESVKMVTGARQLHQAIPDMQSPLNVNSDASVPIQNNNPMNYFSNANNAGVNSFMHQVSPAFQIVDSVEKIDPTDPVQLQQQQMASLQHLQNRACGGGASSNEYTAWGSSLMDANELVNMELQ
In words: protein-binding microarray (RPBM); PBS, 2% BSA, 51.3 ng/ul salmon testes DNA, 50 uM zinc acetate, 200 nM TF, 25 C, 1 h; high values mean tight binding. As to conditions: protein: recombinant; tags: N-terminal polyhistidine and DsRed monomer fusion (pET32a); chain copies: 2; label: CyDye5-dUTP incorporated in the synthesized complementary strand; 3' TTTTT single-stranded linker to array surface; dsDNA, one strand shown. An outline of the steps: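 Polyhistidine-tagged DsRed fusions of transcription factors, joined at the N-terminus, were expressed in E. coli BL21-CodonPlus and isolated on Ni–NTA. They were incubated at 200 nM for 1 h at 25 °C on a custom Agilent array, double-stranded and BSA-blocked, in PBS with 2% BSA, salmon testes DNA and 50 µM zinc acetate. The binding signal is per-feature fluorescence intensity (arbitrary units) read on an Axon 4000B scanner after washing.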
In the case of “GTGTGTGTATGACAGGTGGGACCATATATTAATAGTGTAGCGGAGTCACCTAGTGCAG”, the binding signal was 3480 fluorescence intensity (a.u.). The value for “ACCATCCGAGCTGTCAAGATCCGACGTGGGTTGTGAAGGCCGGAGTCACCTAGTGCAG” was 8700 fluorescence intensity (a.u.); that for “CCAGGTCAACATTGCCACGTGTGCGGCCACGTCAGCGAAACGGAGTCACCTAGTGCAG” was 33400 fluorescence intensity (a.u.). Under “CAGAGGCAAACGTACGTGGAGGCAGGAGGAGTGGTCACCGCGGAGTCACCTAGTGCAG” stands 4440 fluorescence intensity (a.u.); under “CTAGTTCGCCTTCCACGTACGCACTTGGCGTCGTATCTGCCGGAGTCACCTAGTGCAG”, 6440 fluorescence intensity (a.u.). The value for “TTATTATTAGTAAATATGTAGTTTTACGATATTTAGTCTTCGGAGTCACCTAGTGCAG” was 44400 fluorescence intensity (a.u.); that for “AGTGCCACTTAAGCGCCACATCAACGCCACATGGAAAGAACGGAGTCACCTAGTGCAG” was 4210 fluorescence intensity (a.u.). With “ATACACACATATCCGCGCCATTATAAATTTGACAGCATTTCGGAGTCACCTAGTGCAG”, the binding signal is 3440 fluorescence intensity (a.u.).

For the sequence “TTAGTTCACCCATCTTGCCAATGCTGTCATCGCCACAGCTCGGAGTCACCTAGTGCAG”, the binding signal is 3310 fluorescence intensity (a.u.). The value for “GTTGACGGGGTTTGTGAGGTGTGGCGGTGACTTGGAAAGACGGAGTCACCTAGTGCAG” was 3540 fluorescence intensity (a.u.); that for “ACACATGGAACTTGTGCCATATATCTGTAGGTGTGAAAATCGGAGTCACCTAGTGCAG” was 41300 fluorescence intensity (a.u.). As to “TTCTCTACCAGCGGCAGCGGCGGCTGGTAGGGAGGAGGAGCGGAGTCACCTAGTGCAG”, the binding signal is 4860 fluorescence intensity (a.u.).

For the sequence “TGAGCCCATTCTATCTTGTACCAATTTGTGGGATATGGCCCGGAGTCACCTAGTGCAG”, the binding signal was 41000 fluorescence intensity (a.u.). Under “TCTCCCCTCTCCTTCCTCCTCTCCTTTCCCCTCCTCTCTTCGGAGTCACCTAGTGCAG” stands 17100 fluorescence intensity (a.u.). The value for “CTGTAGCAAATTAGAAGCAAAAGTGTTAGTTCAAATTGTGCGGAGTCACCTAGTGCAG” was 3320 fluorescence intensity (a.u.); that for “AGATCCCGAATTCGTGCCACGTGATCTGCCGTCGTGTATTCGGAGTCACCTAGTGCAG” was 6050 fluorescence intensity (a.u.); that for “TCGATTGGGGATTGGGGATTGGGGATCAGGAGGGATGGGGCGGAGTCACCTAGTGCAG” was 4350 fluorescence intensity (a.u.).

Turning to “CCCACCATTGCCGCCGTGTCCGGCAACCTAACGAACCTCGCGGAGTCACCTAGTGCAG”, the binding signal was 4100 fluorescence intensity (a.u.).

On to “TCGGCCGTCGGATCGCGCGCGAAACGCTGTGATGTGCTGGCGGAGTCACCTAGTGCAG”, for which the binding signal is 4480 fluorescence intensity (a.u.). Under “TTCTATAGAAGCTTTCTCTCTTAAAACTCTACCAAAATTTCGGAGTCACCTAGTGCAG” stands 24000 fluorescence intensity (a.u.); under “TCTTGATGATGTGGAGTTTATGGAAACTATGTCTAGTGTTCGGAGTCACCTAGTGCAG”, 7560 fluorescence intensity (a.u.); under “CTAAGGGTCTAAGAGATGATGCTGTGATGAGGTGGATCATCGGAGTCACCTAGTGCAG”, 4840 fluorescence intensity (a.u.). The value for “GCCCACGCTCACCGACTCCATCGACGTCACGCTCACCGCCCGGAGTCACCTAGTGCAG” was 5090 fluorescence intensity (a.u.); that for “GCGAAAACCCTGCATAAACATAGGAAAACACCAAGTGGGTCGGAGTCACCTAGTGCAG” was 3560 fluorescence intensity (a.u.). The value for “AATATCATCCGTGTCACTACCTAGCTCCTGCATGCTCTGCCGGAGTCACCTAGTGCAG” was 4560 fluorescence intensity (a.u.); that for “TGTCACGAAAATCTTAATATTCATTTGGAGAAAAGAACGGCGGAGTCACCTAGTGCAG” was 49000 fluorescence intensity (a.u.); that for “CTCCGTGAGCCCTTCCTCCTCCGCTCCTCTCCTTTCCGCCCGGAGTCACCTAGTGCAG” was 15600 fluorescence intensity (a.u.).

For the sequence “TCCCGCTCACCACCACGCCACGTCACCGATCCGCGCAACCCGGAGTCACCTAGTGCAG”, the binding signal is 22400 fluorescence intensity (a.u.). The value for “CAGTGCTAGGGAAGCGACCAATGATGGATAGTGGGAGGCACGGAGTCACCTAGTGCAG” was 45600 fluorescence intensity (a.u.); that for “GCTGTCCTGCTCGTCGGCCTCCACGCGCGCTCATCGGCCTCGGAGTCACCTAGTGCAG” was 3240 fluorescence intensity (a.u.). On to “TTTGCCACTGTCCTACTAGATCTTGGTCTTATTTGAGAAGCGGAGTCACCTAGTGCAG”, for which the binding signal was 3550 fluorescence intensity (a.u.). As to “AGTGGCAGGGGTGTGGGGATTGCCGGCTTGCCGCGGAGGACGGAGTCACCTAGTGCAG”, the binding signal is 3530 fluorescence intensity (a.u.). Under “GTATCCATTCCTGCAAATCCAAGTTGGCAATTCCGAGGGCCGGAGTCACCTAGTGCAG” stands 3340 fluorescence intensity (a.u.); under “CTGCTCCACGCATTCACCAACGCTCCCTGCGATGTTTTAGCGGAGTCACCTAGTGCAG”, 4260 fluorescence intensity (a.u.). Under “CGGTCGACCCACCGTCTGCCACGTCAGCTTGCCGCCCACCCGGAGTCACCTAGTGCAG” stands 22800 fluorescence intensity (a.u.). Under “GAGGGGATGACGGTGGTCTCGGCAGCGGATGACGGCGGCGCGGAGTCACCTAGTGCAG” stands 4490 fluorescence intensity (a.u.); under “CCACCACGCTTTCCCCGCGCGATGACTCCGCCGCCGCGCCCGGAGTCACCTAGTGCAG”, 5400 fluorescence intensity (a.u.); under “GATGTGCGATAGCAGAATGGTGCTAAGTGAGTCACATCGTCGGAGTCACCTAGTGCAG”, 3970 fluorescence intensity (a.u.).

Take “ATGTCTCGTTATCTCCTAAACATGTCATTACACTGGAAACCGGAGTCACCTAGTGCAG”: the binding signal was 3240 fluorescence intensity (a.u.). In the case of “CCTTAAATTTTCCTAAATCCTTACCTACCGTCATTCTCTCCGGAGTCACCTAGTGCAG”, the binding signal is 47400 fluorescence intensity (a.u.).

As for “ACAATTACTGTATTGTGCATATAAGCTGCATATCTATCACCGGAGTCACCTAGTGCAG”, the binding signal was 39900 fluorescence intensity (a.u.).

On to “TTCGTGTGCCTAGGAAAATGGTATCCAAACCCCTCAAAATCGGAGTCACCTAGTGCAG”, for which the binding signal is 4190 fluorescence intensity (a.u.). The value for “TCCCGCCAAATCACCGATCCGCGCCTCACGCCACGTCAACCGGAGTCACCTAGTGCAG” was 16000 fluorescence intensity (a.u.).

In the case of “TCACGGCCGCCTCCGCCATCTGCACAACCTCGCCGCCGCCCGGAGTCACCTAGTGCAG”, the binding signal was 65500 fluorescence intensity (a.u.).

Source of the values: publication PMC7819943, “Rice protein-binding microarrays: a tool to detect cis-acting elements near promoter regions in rice”.
